Measured values: PubChem BioAssay
Activity calls are given as the source filed them. Unless noted, how the calls were made is not given here.

Key:
[1] = resazurin metabolic signal in HepG2 cells – cell-based, resazurin fluorescence, 24 h, PK04 Diversity Set, profiling panel (AID 1172); details: HepG2 viability, higher = more signal
[2] = budding yeast growth changes without added modifier – OD600, strain BY4716, 24 h, basal condition, primary screen (AID 1173); details: S. cerevisiae BY4716 growth, OD600, 24 h; higher = more signal, called active from +8 up or from −8 down
[3] = viability profiling in MM1S myeloma cells – cell-based, resazurin fluorescence, basal, 24 h, PK04 Diversity Set, profiling panel (AID 1174); details: higher = more signal, called active from +8 up or from −8 down;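 further: MM1S multiple myeloma cell line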
[4] = molecular target: Dihydroorotate dehydrogenase (quinone), mitochondrial (Plasmodium falciparum (isolate 3D7)) (UniProt Q08210); assay: inhibition of P. falciparum DHODH – biochemical, C-terminal His tag, absorbance 600 nm, primary screen (AID 1175); details: PfDHODH enzyme, DCIP absorbance 600 nm; higher = more signal, called active from +8 up or from −8 down;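 further: recombinant parasite enzyme with a five histidine tag at its C terminus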
Dihydroorotate dehydrogenase (quinone), mitochondrial (Plasmodium falciparum (isolate 3D7)), sequence (Q08210 whole entry, looked up): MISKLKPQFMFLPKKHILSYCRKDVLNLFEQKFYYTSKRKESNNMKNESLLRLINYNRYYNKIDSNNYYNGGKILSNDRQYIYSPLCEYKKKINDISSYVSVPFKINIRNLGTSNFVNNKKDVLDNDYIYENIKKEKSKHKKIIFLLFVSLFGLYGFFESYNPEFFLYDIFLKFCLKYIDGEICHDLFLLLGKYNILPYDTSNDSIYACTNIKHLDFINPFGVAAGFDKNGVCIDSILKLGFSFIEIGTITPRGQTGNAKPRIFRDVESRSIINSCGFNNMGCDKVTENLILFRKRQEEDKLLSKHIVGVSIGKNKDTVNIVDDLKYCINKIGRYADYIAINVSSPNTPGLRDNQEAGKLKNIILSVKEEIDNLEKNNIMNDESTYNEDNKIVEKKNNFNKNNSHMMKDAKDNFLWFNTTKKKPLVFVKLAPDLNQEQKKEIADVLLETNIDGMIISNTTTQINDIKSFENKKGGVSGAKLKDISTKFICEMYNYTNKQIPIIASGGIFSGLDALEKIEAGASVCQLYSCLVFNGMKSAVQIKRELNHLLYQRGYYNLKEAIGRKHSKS

[5] = inhibition of PAO1 biofilm formation – strain PAO1, LB-PBS medium, absorbance 600 nm, primary screen (AID 1176); details: P. aeruginosa PAO1 growth/biofilm, A600, 12 h; higher = more signal
[6] = growth modulation of vineyard yeast isolate – strain RM11-1a, OD600, basal, 24 h, primary screen (AID 1177);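 further: cultures grown under basal conditions with no added stressor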; details: S. cerevisiae RM11-1a growth, OD600, 24 h; higher = more signal, called active from +8 up or from −8 down
[7] = growth of efflux-deficient E. coli DRC39 – strain DRC39, OD650, 24 h, E. coli filamentation inducers, primary screen (AID 1178);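 further: growth measured as culture turbidity by optical density at 650 nm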; details: E. coli DRC39 acrAB, higher = more signal, called active from +8 up or from −8 down
[8] = growth of efflux-deficient E. coli DRC39 – strain DRC39, OD650, 48 h, E. coli filamentation inducers, primary screen (AID 1179);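 further: screen aims at cell division blockers that make cells filament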; details: E. coli DRC39 delta-acrAB growth, higher = more signal, called active from +8 up or from −8 down
[9] = viability profiling in RPMI8226 myeloma cells – cell-based, resazurin fluorescence, basal, 24 h, PK04 Diversity Set, profiling panel (AID 1180); details: higher = more signal;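 further: RPMI8826 multiple myeloma cell line at 5000 cells per well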
[10] = molecular target: E3 ubiquitin-protein ligase XIAP (Homo sapiens) (UniProt P98170); assay: small molecules binding XIAP protein – biophysical, small-molecule microarray, fluorescence 635 nm, primary screen (AID 1181); details: higher = more signal;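 further: score merges 667 nm emission and signal to noise over triplicate slides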
E3 ubiquitin-protein ligase XIAP (Homo sapiens), sequence (P98170 whole entry, looked up, the tested form may be a part): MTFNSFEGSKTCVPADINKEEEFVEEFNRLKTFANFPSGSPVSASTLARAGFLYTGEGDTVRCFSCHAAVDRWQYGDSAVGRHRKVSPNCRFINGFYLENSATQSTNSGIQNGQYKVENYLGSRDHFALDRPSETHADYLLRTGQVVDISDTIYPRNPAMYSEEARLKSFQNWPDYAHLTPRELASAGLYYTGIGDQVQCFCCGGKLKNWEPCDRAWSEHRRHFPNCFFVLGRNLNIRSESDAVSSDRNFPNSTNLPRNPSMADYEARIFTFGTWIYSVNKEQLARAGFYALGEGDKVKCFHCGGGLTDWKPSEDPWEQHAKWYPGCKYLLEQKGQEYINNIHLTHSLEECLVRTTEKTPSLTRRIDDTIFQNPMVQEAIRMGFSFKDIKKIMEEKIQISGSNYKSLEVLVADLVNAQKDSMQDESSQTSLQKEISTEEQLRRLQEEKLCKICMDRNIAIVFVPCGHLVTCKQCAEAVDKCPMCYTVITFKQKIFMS

[11] = tested on: XIP peptide (Xip251-270) binding; assay: XIP fragment 251-270 binding compounds – biochemical, small-molecule microarray, fluorescence 635/667 nm, 0.1 µg/mL protein, primary screen (AID 1182); details: fluorescent protein binding, 635 nm, higher = more signal, called active from +8 up or from −8 down
XIP peptide (Xip251-270) = assay: compounds binding XIP fragment 251-270 – biochemical, small-molecule microarray, fluorescence 635/667 nm, 0.5 µg/mL protein, primary screen (AID 1183); details: fluorescence 635 nm, higher = more signal
[12] = blood-stage malaria parasite viability loss – strain 3D7, DAPI fluorescence, 100 nL, primary screen (AID 1184);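 further: parasites grown inside human red blood cells in medium with human serum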; details: P. falciparum 3D7 growth, 3 d, higher = more signal
[13] = molecular target: Homeobox protein Hox-A13 (Mus musculus) (UniProt Q62424); assay: disruptors of Hoxa13 oligonucleotide interaction – biochemical, fluorescence polarization, labeled oligonucleotide, primary screen (AID 1185); details: Hoxa13:DNA binding, 15 min, higher = more signal, called active from +8 up or from −8 down
Homeobox protein Hox-A13 (Mus musculus), sequence (Q62424 whole entry, looked up): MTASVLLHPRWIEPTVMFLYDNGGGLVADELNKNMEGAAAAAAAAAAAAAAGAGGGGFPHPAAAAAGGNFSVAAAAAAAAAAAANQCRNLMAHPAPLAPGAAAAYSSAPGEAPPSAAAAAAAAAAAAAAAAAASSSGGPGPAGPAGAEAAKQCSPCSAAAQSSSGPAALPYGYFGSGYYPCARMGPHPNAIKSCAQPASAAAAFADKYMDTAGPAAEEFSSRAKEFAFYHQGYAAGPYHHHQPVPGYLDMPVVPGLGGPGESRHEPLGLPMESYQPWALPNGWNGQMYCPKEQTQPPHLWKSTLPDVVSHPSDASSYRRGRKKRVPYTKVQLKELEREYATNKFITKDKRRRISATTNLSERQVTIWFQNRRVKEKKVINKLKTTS

[14] = blockers of DNA damage checkpoint Chk1 activation – imaging, HeLa, hydroxyurea, phospho-Chk1 antibody, percent positive cells, primary screen (AID 1186); details: hydroxyurea-induced phospho-Chk1 immunofluorescence imaging, higher = more signal
[15] = blockers of DNA damage checkpoint Chk1 activation – imaging, HeLa, hydroxyurea, phospho-Chk1 nuclear intensity, primary screen (AID 1187); details: hydroxyurea-induced phospho-Chk1 immunofluorescence imaging, higher = more signal

| SMILES | z-score [1] | z-score [2] | z-score [3] | composite z-score [4] | z-score [5] | z-score [6] | z-score [7] | z-score [8] | z-score [9] | composite z-score [10] | composite z-score [11] | composite z-score (XIP peptide (Xip251-270)) | z-score [12] | z-score [13] | z-score [14] | z-score [15] |
| --- | --- | --- | --- | --- | --- | --- | --- | --- | --- | --- | --- | --- | --- | --- | --- | --- |
| NC(=O)N1C(=O)C2C(C1=O)C1C=C(CCCO)C2C(c2cccs2)N1Cc1cc2c(cc1Br)OCO2 (centres undefined) | 0.652 | -2.37 (inactive) | 0.271 (inactive) | -1.72 (inactive) | -0.259 (inactive) | 0.0427 (inactive) | 0.18 (inactive) | 0.0419 (inactive) | 0.645 | -0.267 | 0.0706 (inactive) | 0.231 | 0.376 | -5.04 (inactive) | 0.164 (inactive) | 0.509 (inactive) |
| CN1C(=O)C2C=CC(C(O)C3CCCCC3)N(N3CCCCC3)C2C1=O (centres undefined) | -0.435 | 0.369 (inactive) | -0.752 (inactive) | 0.419 (inactive) | 0.158 (inactive) | 1.51 (inactive) | -0.501 (inactive) | -0.406 (inactive) | -0.487 | -0.0548 | 0.269 (inactive) | 0.803 | -0.151 | -3.82 (inactive) | 0.796 (inactive) | 0.332 (inactive) |
| CCOC(=O)C1=C[C@@H](c2ccccc2)N(S(=O)(=O)c2ccc(C)cc2)[C@H]1c1cccc(Cl)c1 | -0.663 | 1.7 (inactive) | -0.848 (inactive) | -0.184 (inactive) | -0.169 (inactive) | 2.1 (inactive) | -0.823 (inactive) | -0.777 (inactive) | -1.64 | -0.221 | 0.526 (inactive) | 0.803 | -2.03 | 0.587 (inactive) | 0.289 (inactive) | 0.284 (inactive) |
| COC(=O)c1c(CC[C@@H](CO)NC(=O)N[C@H](Cn2cc(-c3ccccc3C)nn2)C(C)C)oc(C(C)=O)c1C(=O)OC | -0.329 | -0.723 (inactive) | 0.173 (inactive) | -3.09 (inactive) | 0.574 (inactive) | -0.489 (inactive) | 0.173 (inactive) | -0.488 (inactive) | -0.371 | 0.211 | -0.0077 (inactive) | -0.0163 | -1.85 | -0.127 (inactive) | 1.16 (inactive) | 0.823 (inactive) |
| CN(C)CCCNC(=O)[C@@]1(c2ccc([N+](=O)[O-])cc2)CC(=O)N(CC23CC4CC(CC(C4)C2)C3)[C@@H]1c1ccc(CO)cc1 | -6.19 | -16.2 (active) | -8.92 (active) | 0.687 (inactive) | 0.472 (inactive) | -8.93 (active) | 0.325 (inactive) | -2.4 (inactive) | -6.48 | 0.0896 | 1.13 (inactive) | 0.843 | -2.4 | 7.52 (inactive) | -0.451 (inactive) | -0.75 (inactive) |
| CN(C)CCCN1C(=O)[C@@]2(c3ccc([N+](=O)[O-])cc3)CC(=O)N(CC34CC5CC(CC(C5)C3)C4)[C@@H]2c2ccc(CO)cc21 | -0.349 | 0.24 (inactive) | -0.752 (inactive) | -7.42 (inactive) | -0.121 (inactive) | 0.536 (inactive) | 0.384 (inactive) | 0.567 (inactive) | -0.959 | -0.02 | -0.0347 (inactive) | 0.35 | -0.428 | -2.47 (inactive) | -0.411 (inactive) | -0.112 (inactive) |
| CC(C)(C)OC(=O)CC[C@]1(C(=O)NCCN2CCOCC2)N=C(c2ccc(OCCCO)cc2)O[C@H]1c1ccccc1N=[N+]=[N-] | -0.0231 | -0.893 (inactive) | -1.28 (inactive) | 0.255 (inactive) | 0.494 (inactive) | -0.279 (inactive) | 0.23 (inactive) | -0.635 (inactive) | -0.565 | -0.16 | 0.716 (inactive) | 0.864 | -1.73 | -4.1 (inactive) | 0.0695 (inactive) | 0.234 (inactive) |
| CC(C)CCC[C@@H](C)[C@H]1CC[C@@]2(C)C3=C(CC[C@]12C)[C@@]1(C)CC[C@H](OC(=O)c2ccc(Br)cc2)C(C)(C)C1CC3 (some centres undefined) | 1.05 | -0.149 (inactive) | 0.345 (inactive) | -1.4 (inactive) | 0.0694 (inactive) | -1.7 (inactive) | 0.998 (inactive) | 1.07 (inactive) | 0.766 | 0.0223 | -0.349 (inactive) | -0.198 | 0.665 | -0.708 (inactive) | 0.0833 (inactive) | 0.377 (inactive) |
| O=C1NC(=O)C2C1C=CC(C(O)c1ccc(Br)cc1)N2Nc1ccccn1 (centres undefined) | -0.917 | 0.154 (inactive) | -0.817 (inactive) | -0.347 (inactive) | 1.45 (inactive) | -1.44 (inactive) | 0.421 (inactive) | 0.956 (inactive) | -0.913 | 0.367 | 0.623 (inactive) | 0.883 | 0.284 | -0.555 (inactive) | 0.48 (inactive) | 0.784 (inactive) |
